Experimental data reported in PubChem BioAssay AID1159580 (chemical genetic matrix, 2015).
Where “and” joins values, the source holds several entries; their conditions need not be identical. Equal entries are not always repeated. Among all 5,500 compounds or so, about 2,000 (36%) were called active. Inconclusive results (about 18%) are left out. Rule as the data show it: active = normalized growth mostly below about 0.91 (no sharp cut-off); inconclusive = no clear call, values can overlap the other calls; inactive = mostly above about 0.92. Some of the results follow.

Experiment: chemical genetic growth profiling, strain panel (AID 1159580);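 also: tested at 20 µM; growth read once vehicle control cultures reached saturation at 30 °C; 1 = growth at the plate median or of vehicle wells; lower values mean less growth of the strain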
Details: growth OD

Measured: normalized growth

N[C@@H](C(=O)N[C@@H]1C(=O)N2C(C(=O)O)=C(Cl)CS[C@H]12)c1ccccc1
inactive: S. cerevisiae deletion strains, locus YAL013W, strain DEP1, stronger effect = lower value 1.01 | S. cerevisiae deletion strains, locus YBR021W, strain FUR4, stronger effect = lower value 1 | S. cerevisiae deletion strains, locus YBR229C, strain ROT2, stronger effect = lower value 1.02 | S. cerevisiae deletion strains, locus YCL029C, strain bik1, stronger effect = lower value 1.03 | S. cerevisiae deletion strains, locus YDL035C, strain GPR1, stronger effect = lower value 1.01 | S. cerevisiae deletion strains, locus YDL074C, strain BRE1, stronger effect = lower value 1.02 | S. cerevisiae deletion strains, locus YDL101C, strain DUN1, stronger effect = lower value 1.01 | S. cerevisiae deletion strains, locus YDL134C, strain PPH21, stronger effect = lower value 1.01 | S. cerevisiae deletion strains, locus YDL185W, strain tfp1, stronger effect = lower value 1.02 | S. cerevisiae deletion strains, locus YDL192W, strain arf1, stronger effect = lower value 1.02 | S. cerevisiae deletion strains, locus YDR101C, strain arx1, stronger effect = lower value 1.01 | S. cerevisiae deletion strains, locus YDR150W, strain NUM1, stronger effect = lower value 1.01 | S. cerevisiae deletion strains, locus YDR162C, strain NBP2, stronger effect = lower value 1.02 | S. cerevisiae deletion strains, locus YDR318W, strain mcm21, stronger effect = lower value 1.02 | S. cerevisiae deletion strains, locus YDR388W, stronger effect = lower value 1.02 | S. cerevisiae deletion strains, locus YDR502C, strain sam2, stronger effect = lower value 1.02 | S. cerevisiae deletion strains, locus YEL061C, strain CIN8, stronger effect = lower value 1.01 | S. cerevisiae deletion strains, locus YER110C, stronger effect = lower value 1.03 | S. cerevisiae deletion strains, locus YER155C, strain BEM2, stronger effect = lower value 1 | S. cerevisiae deletion strains, locus YER167W, strain BCK2, stronger effect = lower value 1.01 | S. cerevisiae deletion strains, locus YGL078C, strain dbp3, stronger effect = lower value 1.02 | S. cerevisiae deletion strains, locus YGL086W, strain mad1, stronger effect = lower value 1.01 | S. cerevisiae deletion strains, locus YGL248W, strain PDE1, stronger effect = lower value 1.02 | S. cerevisiae deletion strains, locus YGR078C, strain PAC10, stronger effect = lower value 1.01 | S. cerevisiae deletion strains, locus YGR135W, strain pre9, stronger effect = lower value 1.01 | S. cerevisiae deletion strains, locus YGR229C, strain SMI1, stronger effect = lower value 1.01 | S. cerevisiae deletion strains, locus YGR252W, strain gcn5, stronger effect = lower value 1.04 | S. cerevisiae deletion strains, locus YHR030C, strain SLT2, stronger effect = lower value 1.01 and 0.982 | S. cerevisiae deletion strains, locus YHR079C, strain IRE1 (second series), stronger effect = lower value 1.02 | S. cerevisiae deletion strains, locus YHR079C, strain IRE1, stronger effect = lower value 0.976 | S. cerevisiae deletion strains, locus YHR094C, strain hxt1, stronger effect = lower value 1.02 | S. cerevisiae deletion strains, locus YHR129C, strain ARP1, stronger effect = lower value 1.01 | S. cerevisiae deletion strains, locus YHR200W, strain rpn10, stronger effect = lower value 1.03 | S. cerevisiae deletion strains, locus YIL066C, strain RNR3, stronger effect = lower value 1.03 | S. cerevisiae deletion strains, locus YIL073C, strain SPO22, stronger effect = lower value 1.08 | S. cerevisiae deletion strains, locus YIL125W, strain kgd1, stronger effect = lower value 1.02 | S. cerevisiae deletion strains, locus YIR030C, strain dcg1, stronger effect = lower value 1.03 | S. cerevisiae deletion strains, locus YJL095W, strain BCK1, stronger effect = lower value 1.01 and 0.976 | S. cerevisiae deletion strains, locus YJL134W, strain LCB3, stronger effect = lower value 1.01 | S. cerevisiae deletion strains, locus YJL168C, strain set2, stronger effect = lower value 1.02 | S. cerevisiae deletion strains, locus YJL187C, strain SWE1 (second series), stronger effect = lower value 1.02 | S. cerevisiae deletion strains, locus YJR043C, strain POL32, stronger effect = lower value 1.01 | S. cerevisiae deletion strains, locus YJR066W, strain TOR1, stronger effect = lower value 0.928 | S. cerevisiae deletion strains, locus YJR075W, strain HOC1, stronger effect = lower value 0.999 | S. cerevisiae deletion strains, locus YKL009W, strain mrt4, stronger effect = lower value 1.02 | S. cerevisiae deletion strains, locus YKL068W, stronger effect = lower value 1.03 | S. cerevisiae deletion strains, locus YKL085W, strain MDH1 (second series), stronger effect = lower value 1.02 | S. cerevisiae deletion strains, locus YKL085W, strain MDH1, stronger effect = lower value 1.02 | S. cerevisiae deletion strains, locus YKL190W, strain CNB1, stronger effect = lower value 1.01 | S. cerevisiae deletion strains, locus YKR001C, strain vps1, stronger effect = lower value 1.02 | S. cerevisiae deletion strains, locus YLR039C, strain RIC1, stronger effect = lower value 1.05 | S. cerevisiae deletion strains, locus YLR058C, strain SHM2, stronger effect = lower value 1.01 | S. cerevisiae deletion strains, locus YLR102C, strain apc9, stronger effect = lower value 1.03 | S. cerevisiae deletion strains, locus YLR113W, strain HOG1, stronger effect = lower value 1 | S. cerevisiae deletion strains, locus YLR262C, strain YPT6, stronger effect = lower value 1.04 | S. cerevisiae deletion strains, locus YLR268W, strain sec22, stronger effect = lower value 1.02 | S. cerevisiae deletion strains, locus YLR330W, strain CHS5, stronger effect = lower value 1.01 | S. cerevisiae deletion strains, locus YLR342W, strain FKS1 (second series), stronger effect = lower value 0.986 | S. cerevisiae deletion strains, locus YLR371W, strain rom2, stronger effect = lower value 1.01 | S. cerevisiae deletion strains, locus YLR418C, strain cdc73, stronger effect = lower value 1.03 | S. cerevisiae deletion strains, locus YML016C, strain PPZ1, stronger effect = lower value 1.01 | S. cerevisiae deletion strains, locus YML032C, strain rad52, stronger effect = lower value 1.02 | S. cerevisiae deletion strains, locus YML124C, strain tub3, stronger effect = lower value 1.02 | S. cerevisiae deletion strains, locus YMR078C, strain ctf18, stronger effect = lower value 1.04 | S. cerevisiae deletion strains, locus YMR223W, strain ubp8, stronger effect = lower value 1.02 | S. cerevisiae deletion strains, locus YMR263W, strain SAP30, stronger effect = lower value 1.01 | S. cerevisiae deletion strains, locus YMR307W, strain GAS1, stronger effect = lower value 1.05 | S. cerevisiae deletion strains, locus YNL067W, strain RPL9B, stronger effect = lower value 1.01 | S. cerevisiae deletion strains, locus YNL128W, strain TEP1, stronger effect = lower value 0.998 | S. cerevisiae deletion strains, locus YNL153C, strain GIM3, stronger effect = lower value 1.01 | S. cerevisiae deletion strains, locus YNL183C, strain NPR1, stronger effect = lower value 0.932 | S. cerevisiae deletion strains, locus YNL233W, strain BNI4, stronger effect = lower value 1.01 | S. cerevisiae deletion strains, locus YNL250W, strain rad50, stronger effect = lower value 1.01 | S. cerevisiae deletion strains, locus YNL271C, strain bni1, stronger effect = lower value 1.02 | S. cerevisiae deletion strains, locus YNL298W, strain CLA4, stronger effect = lower value 1.03 | S. cerevisiae deletion strains, locus YNL307C, strain MCK1, stronger effect = lower value 1.02 | S. cerevisiae deletion strains, locus YNL322C, strain KRE1, stronger effect = lower value 1.01 | S. cerevisiae deletion strains, locus YNR052C, strain pop2, stronger effect = lower value 1.02 | S. cerevisiae deletion strains, locus YOL006C, strain TOP1, stronger effect = lower value 1.02 | S. cerevisiae deletion strains, locus YOL012C, strain htz1 1.44 | S. cerevisiae deletion strains, locus YOL147C, strain pex11, stronger effect = lower value 1.02 | S. cerevisiae deletion strains, locus YOR061W, strain CKA2, stronger effect = lower value 1 | S. cerevisiae deletion strains, locus YOR069W, strain VPS5, stronger effect = lower value 0.999 | S. cerevisiae deletion strains, locus YOR136W, strain idh2, stronger effect = lower value 1.02 | S. cerevisiae deletion strains, locus YOR144C, strain elg1, stronger effect = lower value 1.02 | S. cerevisiae deletion strains, locus YOR184W, strain ser1, stronger effect = lower value 1.02 | S. cerevisiae deletion strains, locus YOR231W, strain MKK1, stronger effect = lower value 0.987 | S. cerevisiae deletion strains, locus YOR316C, strain cot1, stronger effect = lower value 1.02 | S. cerevisiae deletion strains, locus YPL055C, strain LGE1, stronger effect = lower value 1 | S. cerevisiae deletion strains, locus YPL256C, strain CLN2, stronger effect = lower value 0.971 | S. cerevisiae deletion strains, locus YPR119W, strain clb2, stronger effect = lower value 1.03 | S. cerevisiae deletion strains, locus YPR141C, strain kar3, stronger effect = lower value 1.03 | S. cerevisiae deletion strains, locus YPR163C, strain tif3, stronger effect = lower value 1.02 | S. cerevisiae deletion strains, locus YPR167C, strain met16, stronger effect = lower value 1.02 | S. cerevisiae deletion strains, strain wtn01, stronger effect = lower value 1.02 | S. cerevisiae strains, strain wild type, stronger effect = lower value 1.01
active: S. cerevisiae deletion strains, locus YPL241C, strain CIN2, stronger effect = lower value 1.09 [resistant]
